TDP1 block: TDP1 (human) enzyme inhibition | AID 485290 | Q9NUW8 | Potency, µM (highest dose often 130 µM), usual class: inhibitors | 0.28% of 350,000 active | recombinant TDP1, AlphaScreen DNA substrate cleavage; further: nearly all actives have a fitted effect of over 40% in size
Target sequence (Q9NUW8 whole entry, looked up): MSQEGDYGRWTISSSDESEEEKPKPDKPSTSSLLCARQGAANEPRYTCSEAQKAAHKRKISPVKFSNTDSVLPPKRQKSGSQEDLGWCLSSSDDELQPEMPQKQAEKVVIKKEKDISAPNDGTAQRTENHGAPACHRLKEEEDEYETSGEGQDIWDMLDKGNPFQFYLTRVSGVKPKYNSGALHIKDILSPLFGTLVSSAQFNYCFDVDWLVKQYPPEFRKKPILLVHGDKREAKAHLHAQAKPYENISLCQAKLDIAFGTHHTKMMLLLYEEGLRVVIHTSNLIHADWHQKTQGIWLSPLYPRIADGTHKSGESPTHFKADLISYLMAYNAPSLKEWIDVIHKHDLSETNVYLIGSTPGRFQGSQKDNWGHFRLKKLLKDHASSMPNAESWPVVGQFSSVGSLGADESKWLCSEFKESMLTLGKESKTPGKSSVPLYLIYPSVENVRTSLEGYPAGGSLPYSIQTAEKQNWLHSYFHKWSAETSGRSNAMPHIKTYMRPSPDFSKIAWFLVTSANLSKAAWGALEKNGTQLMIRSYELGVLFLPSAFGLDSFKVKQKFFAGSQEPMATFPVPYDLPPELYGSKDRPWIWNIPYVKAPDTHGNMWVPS
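Recombinant E. coli-expressed Tdp1 (1 nM) preincubated with compound 15 min at RT, then 5'-biotin/3'-phosphotyrosine-FITC DNA substrate (15 nM) added for 5 min. AlphaScreen beads (10 ug/ml) added, 10 min RT; tyrosine-FITC cleavage read as signal loss.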
TGFb SMAD3 inh: inhibitors of TGF-b signaling; HepG2 CAGA-GFP TGF-b/SMAD3 reporter, GFP fluorescence, 18 h; TGF-beta stimulated, 500 pg/mL final; 1.2% of 410,000 active; AID 588855; Potency, µM (series often up to 46.1 µM), usual class: inhibitors; further: nearly all actives have a fitted effect of over 65% in size
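TGF-beta reporter screen: HEPG2 CAGA-GFP, 1% FBS, 500 pg/mL TGF-beta final, 18 h; per-cell GFP summed per well; curves fitted and categorized by class.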
DT40 TDP1 no CPT: qHTS for Inhibitors of human tyrosyl-DNA phosphodiesterase 1 (TDP1): qHTS in cells in absence of CPT | AID 686978, 2013 | 15% of 420,000 active | DT40 Tdp1-/- hTDP1 cells, no CPT, ATP luminescence, 48 h | Potency, µM (doses to about 46.2 µM), usual class: inhibitors; further: nearly all actives have a fitted effect of over 55% in size
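Chicken DT40 Tdp1-/- cells complemented with human TDP1, screened without camptothecin (DMSO vehicle only), 400 cells/well. Compounds pin-transferred, cells incubated at 37 °C for at least 48 hr. Growth read as ATP-dependent luminescence (CellTiter-Glo, 30 min at RT).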
HepG2 viability: counter-screen for TGF-b inhibitors: cytotoxicity in HepG2 cells; Potency, µM (series often up to 46.1 µM), usual class: cytotoxic; AID 588856; HepG2 CAGA-GFP viability, ATP luminescence, 18 h; 0.76% of 410,000 active
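HepG2 CAGA-GFP cells (1000/well, DMEM with 1% FBS) received compound, then TGF-beta at 500 pg/mL final, and were incubated 18 hours at 37 degrees C. Viability was read by CellTiter-Glo luminescence. Media-only wells were set as complete cell-killing and DMSO as no toxicity.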
IL1B secr inh: inhibitors of inflammasome signaling (IL-1 beta secretion) | THP-1 LPS/ATP IL-1B secretion, AlphaLISA, 16 h; stronger effect = lower value | 4.7% of 360,000 active | AID 743279 | activity change, % at 57.5 µM; in the data active means activity change below about -50%; inconclusive means mostly about -30% to -49%
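THP-1 cells pretreated 1 hr with compounds (up to 57.5 uM final), then stimulated with LPS (250 ng/mL final) plus ATP (1.25 mM final); secreted IL-1B measured by AlphaLISA after 16 hr, decreased signal indicating inhibition.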
TDP1 cell CPT: growth inhibition of DT40 Tdp1-/-;hTDP1 cells with camptothecin (screen for TDP1 inhibitors); chicken DT40 Tdp1-/-;hTDP1 cells + 20 nM CPT, ATP luminescence, 48 h; Potency, µM (titrated, usually from 46.2 µM), most hits filed as inhibitors; 12% of 420,000 active; further: nearly all actives have a fitted effect of over 55% in size
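Cell growth measured by CellTiter-Glo luminescence after a minimum 48 h, 37 C compound exposure with 20 nM CPT in Tdp1-knockout DT40 cells stably expressing hTDP1, seeded 400/well; qHTS titration format.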
Each line names hits and unclear results; the compound was inactive in the other large screens. Only some compounds are listed: those with a hit (about 18% of all), similar ones and a draw of the others. Unless noted, the call rests on the fitted dose curve; in most records, active means well fitted curve in the direction sought with a large enough effect; inconclusive means small, poorly fitted or top-dose-only effect, or another doubt; inactive means no such curve, though single readings can be large; an effect the other way counts as inactive or inconclusive.

O=C(NCc1ccncc1)c1ccc(S(=O)(=O)Nc2ccccc2)cc1	TDP1 cell CPT inconclusive
COc1cc(C(=S)N2CCOCC2)cc(OC)c1OS(=O)(=O)c1ccc(C)cc1	none
Cc1ccc(CNC(=O)C(C)n2c(=O)cc(-c3ccccc3)c3c(C)nn(C)c32)cc1 (centres undefined)	DT40 TDP1 no CPT inconclusive, TDP1 cell CPT 18µM (no result: IL1B secr inh)
Cc1ccc(Sc2cc(NCCCO)c([N+](=O)[O-])c3nonc23)cc1	DT40 TDP1 no CPT 2.9µM, TDP1 cell CPT 2.3µM
Cc1cccc(N2C(=O)N(Cc3ccc(C(C)(C)C)cc3)c3ccccc3S2(=O)=O)c1	DT40 TDP1 no CPT 21µM, TDP1 cell CPT inconclusive (no result: IL1B secr inh)
CC(=O)c1c(C)oc2ccc(N(C(=O)c3ccncc3)S(=O)(=O)c3ccccc3)cc12	DT40 TDP1 no CPT inconclusive
COc1ccccc1N1CCN(c2ccc3c(c2)S(=O)(=O)c2cccc(C(=O)NCc4ccc(F)cc4)c2C3=O)CC1	DT40 TDP1 no CPT 2.6µM, TDP1 cell CPT inconclusive (no result: TDP1 block)
O=C(O)C1Nc2ccccc2C2C=CCC12 (centres undefined)	TDP1 cell CPT inconclusive (no result: TDP1 block, IL1B secr inh)
CCN1C(=NCCc2ccccn2)N[C@@H](c2cccc(C(F)(F)F)c2)C(C(=O)OC)=C1C	DT40 TDP1 no CPT 16µM, IL1B secr inh inconclusive, TDP1 cell CPT 11µM
COc1ccc(C2C3(C#N)C(N)=NC(OC)(OC)C23C#N)cc1 (centres undefined)	DT40 TDP1 no CPT inconclusive, IL1B secr inh -92
Cc1ccc(NC(=O)c2cnn(-c3ccccc3)c2NC(=O)c2ccco2)cc1	DT40 TDP1 no CPT inconclusive, TDP1 cell CPT 13µM
Clc1cccc(CSc2nncn3c2cc2sccc23)c1	DT40 TDP1 no CPT inconclusive, TDP1 cell CPT inconclusive (no result: IL1B secr inh)
CC(C)Oc1cccc(C(=O)NC(=S)Nc2ccccc2)c1	DT40 TDP1 no CPT inconclusive, TDP1 cell CPT inconclusive
CC[n+]1c(/C=C/Nc2ccccc2)oc2ccccc21	DT40 TDP1 no CPT 14.6µM, TDP1 cell CPT 14.6µM
Cn1c(=O)[nH]c(=O)c2c1nc(Br)n2CCC(=O)c1ccccc1	DT40 TDP1 no CPT 16µM, TDP1 cell CPT inconclusive
O=S(=O)([O-])CCC[n+]1c(/C=C\Nc2ccccc2)oc2ccc(-c3ccccc3)cc21	none (no result: TGFb SMAD3 inh, DT40 TDP1 no CPT, HepG2 viability, IL1B secr inh, TDP1 cell CPT)
O=C(CSc1nc2ccccc2o1)Nc1cc(C(F)(F)F)ccc1N1CCOCC1	DT40 TDP1 no CPT inconclusive, IL1B secr inh -50, TDP1 cell CPT inconclusive
COc1ccc(Cc2nnc(-c3cccc(C)c3)o2)cc1OC	DT40 TDP1 no CPT inconclusive, TDP1 cell CPT inconclusive
CCC(c1nnnn1-c1c(C)cccc1C)N1CCN(c2ccccn2)CC1 (centres undefined)	DT40 TDP1 no CPT inconclusive, TDP1 cell CPT inconclusive (no result: TDP1 block, TGFb SMAD3 inh, HepG2 viability)
COc1cc2c(cc1OC)CN(C(=O)CCCN1C(=O)c3ccccc3C1=O)CC2	none
COc1ccc(OCC(O)Cn2c(Nc3ccccc3)nc3c2c(=O)n(C)c(=O)n3C)cc1 (centres undefined)	none
CCCc1cc(=O)oc2c(C)c(OCC(=O)c3ccc(N4CCCC4)cc3)ccc12	DT40 TDP1 no CPT 18µM, TDP1 cell CPT inconclusive
Cc1ccc(C(=O)Nc2ccc(Cc3ccncc3)cc2)cc1[N+](=O)[O-]	DT40 TDP1 no CPT 21µM, IL1B secr inh inconclusive, TDP1 cell CPT 21µM
Cc1cc(C)c2c(=O)[nH]c(SCc3ccccc3)nc2n1	TGFb SMAD3 inh inconclusive
Cc1nc2c(-c3ccccc3)cnn2c(N)c1-c1ccccc1	DT40 TDP1 no CPT inconclusive, IL1B secr inh -78.3 (no result: TDP1 block)
CC(=O)c1cc2c(cc1N/C(=N/S(=O)(=O)c1ccc(C)cc1)c1ccc(Cl)cc1)OCO2	TDP1 cell CPT inconclusive
CC(=O)N1CCc2cc(S(=O)(=O)Nc3cccc(C(F)(F)F)c3)ccc21	DT40 TDP1 no CPT 21µM, TDP1 cell CPT 18µM
Cc1cccc(OCC(=O)Nc2ccc(S(=O)(=O)N(Cc3ccccc3)c3ccccc3)cc2)c1	DT40 TDP1 no CPT 3.3µM, TDP1 cell CPT 10µM (no result: IL1B secr inh)
COc1ccc(S(=O)(=O)Nc2ccc(N3CCOCC3)cc2)cc1Br	DT40 TDP1 no CPT inconclusive, TDP1 cell CPT inconclusive
O=[N+]([O-])c1cccc2c(S(=O)(=O)N3CCCCC3)cccc12	DT40 TDP1 no CPT inconclusive
C[C@H](c1ccccc1)N1C[C@@H](COCc2ccccc2)Oc2cc(N3CC[C@H](O)C3)ccc2S1(=O)=O	DT40 TDP1 no CPT 16µM, TDP1 cell CPT inconclusive (no result: TDP1 block, TGFb SMAD3 inh, HepG2 viability)
CN1C(=O)/C(=C\c2cc(N=Nc3ccccc3)ccc2O)SC1=S	DT40 TDP1 no CPT 23µM, TDP1 cell CPT 21µM
CN(C)c1ccc(/C=C/C(=O)c2cc(Cl)ccc2O)cc1	DT40 TDP1 no CPT inconclusive, TDP1 cell CPT inconclusive
O=C(NCCc1csc(-c2ccc(Cl)cc2)n1)c1cccs1	DT40 TDP1 no CPT 16µM, TDP1 cell CPT inconclusive (no result: IL1B secr inh)
CC(C)(C)n1ncc2c(=O)n(Cc3c(F)cc(Cl)cc3F)cnc21	none (no result: TDP1 block, DT40 TDP1 no CPT, IL1B secr inh, TDP1 cell CPT)

High-throughput results (PubChem BioAssay)
